Laboratory results as given in the supplement of paper PMC10849652.
About 7,900 targets were measured; listed, in parts, are those with a hit and a random draw of the rest. About 0.6% of all pairs of compound and target were hits.

compound: Cc1nc(Nc2n[nH]c3c2CN(C(=O)N[C@H](CN(C)C)c2ccccc2)C3(C)C)c2sccc2n1; assay: log2 fold change, soluble protein after heating vs DMSO (PISA); higher = thermal stabilisation; K562 cells, 10 uM, 30 min; active = over 0.2 and 3.5 SD of the protein, either way, in both replicates (recomputed)
Summary of the method: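 Values are thermal stability changes relative to control samples and are taken from duplicates. They are stated as log2 fold changes. Before quantification by TMTpro 16plex LC-MS/MS with equalised channel sums, K562 cells at 2×10^6 cells/mL were treated with 10 μM compound for 30 min, heated in aliquots for 3 min across 48°C-58°C, pooled, extracted in PBS with 0.5% NP-40 at 4°C, and centrifuged at 21,000xg for 90 min to give the soluble supernatant.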

Chain of UniProt Q00534 (Q00534 whole entry, looked up): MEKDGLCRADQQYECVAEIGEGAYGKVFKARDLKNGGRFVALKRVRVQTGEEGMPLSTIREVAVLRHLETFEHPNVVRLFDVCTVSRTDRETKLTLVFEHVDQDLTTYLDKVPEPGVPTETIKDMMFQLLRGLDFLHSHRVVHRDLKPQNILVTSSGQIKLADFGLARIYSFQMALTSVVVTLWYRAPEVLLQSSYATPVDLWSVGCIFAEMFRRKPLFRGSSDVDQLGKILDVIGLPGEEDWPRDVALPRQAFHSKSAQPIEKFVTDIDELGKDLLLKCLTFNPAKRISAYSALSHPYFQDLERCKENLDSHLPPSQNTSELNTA
Chain of UniProt Q96KP4 (Q96KP4 whole entry, looked up): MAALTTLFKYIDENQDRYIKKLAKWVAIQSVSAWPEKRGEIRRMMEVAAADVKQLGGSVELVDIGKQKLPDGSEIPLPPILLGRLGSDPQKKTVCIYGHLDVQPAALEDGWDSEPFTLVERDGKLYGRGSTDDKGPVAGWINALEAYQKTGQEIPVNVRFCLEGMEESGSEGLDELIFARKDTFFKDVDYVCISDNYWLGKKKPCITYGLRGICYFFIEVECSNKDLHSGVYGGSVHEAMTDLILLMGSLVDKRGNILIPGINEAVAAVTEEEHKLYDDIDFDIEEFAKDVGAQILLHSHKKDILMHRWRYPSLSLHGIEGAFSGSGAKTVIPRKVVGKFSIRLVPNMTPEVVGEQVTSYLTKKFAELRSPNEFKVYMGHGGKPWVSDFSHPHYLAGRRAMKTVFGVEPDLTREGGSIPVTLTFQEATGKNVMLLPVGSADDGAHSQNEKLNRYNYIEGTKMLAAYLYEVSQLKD
Chain of UniProt O75208 (O75208 whole entry, looked up): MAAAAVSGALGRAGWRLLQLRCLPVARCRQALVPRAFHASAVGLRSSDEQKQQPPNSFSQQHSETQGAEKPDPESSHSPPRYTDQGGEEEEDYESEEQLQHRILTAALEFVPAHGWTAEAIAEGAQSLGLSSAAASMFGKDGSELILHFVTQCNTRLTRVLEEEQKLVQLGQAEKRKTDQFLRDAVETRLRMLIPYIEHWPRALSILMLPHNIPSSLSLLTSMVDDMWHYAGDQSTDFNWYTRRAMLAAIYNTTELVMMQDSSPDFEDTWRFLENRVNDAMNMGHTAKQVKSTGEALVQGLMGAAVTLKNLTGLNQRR
Chain of UniProt Q5JTJ3 (Q5JTJ3 whole entry, looked up): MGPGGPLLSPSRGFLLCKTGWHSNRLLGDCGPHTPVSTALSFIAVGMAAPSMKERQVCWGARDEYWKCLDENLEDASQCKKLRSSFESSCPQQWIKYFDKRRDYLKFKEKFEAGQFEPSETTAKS
Chain of UniProt Q9HAW4 (Q9HAW4 whole entry, looked up): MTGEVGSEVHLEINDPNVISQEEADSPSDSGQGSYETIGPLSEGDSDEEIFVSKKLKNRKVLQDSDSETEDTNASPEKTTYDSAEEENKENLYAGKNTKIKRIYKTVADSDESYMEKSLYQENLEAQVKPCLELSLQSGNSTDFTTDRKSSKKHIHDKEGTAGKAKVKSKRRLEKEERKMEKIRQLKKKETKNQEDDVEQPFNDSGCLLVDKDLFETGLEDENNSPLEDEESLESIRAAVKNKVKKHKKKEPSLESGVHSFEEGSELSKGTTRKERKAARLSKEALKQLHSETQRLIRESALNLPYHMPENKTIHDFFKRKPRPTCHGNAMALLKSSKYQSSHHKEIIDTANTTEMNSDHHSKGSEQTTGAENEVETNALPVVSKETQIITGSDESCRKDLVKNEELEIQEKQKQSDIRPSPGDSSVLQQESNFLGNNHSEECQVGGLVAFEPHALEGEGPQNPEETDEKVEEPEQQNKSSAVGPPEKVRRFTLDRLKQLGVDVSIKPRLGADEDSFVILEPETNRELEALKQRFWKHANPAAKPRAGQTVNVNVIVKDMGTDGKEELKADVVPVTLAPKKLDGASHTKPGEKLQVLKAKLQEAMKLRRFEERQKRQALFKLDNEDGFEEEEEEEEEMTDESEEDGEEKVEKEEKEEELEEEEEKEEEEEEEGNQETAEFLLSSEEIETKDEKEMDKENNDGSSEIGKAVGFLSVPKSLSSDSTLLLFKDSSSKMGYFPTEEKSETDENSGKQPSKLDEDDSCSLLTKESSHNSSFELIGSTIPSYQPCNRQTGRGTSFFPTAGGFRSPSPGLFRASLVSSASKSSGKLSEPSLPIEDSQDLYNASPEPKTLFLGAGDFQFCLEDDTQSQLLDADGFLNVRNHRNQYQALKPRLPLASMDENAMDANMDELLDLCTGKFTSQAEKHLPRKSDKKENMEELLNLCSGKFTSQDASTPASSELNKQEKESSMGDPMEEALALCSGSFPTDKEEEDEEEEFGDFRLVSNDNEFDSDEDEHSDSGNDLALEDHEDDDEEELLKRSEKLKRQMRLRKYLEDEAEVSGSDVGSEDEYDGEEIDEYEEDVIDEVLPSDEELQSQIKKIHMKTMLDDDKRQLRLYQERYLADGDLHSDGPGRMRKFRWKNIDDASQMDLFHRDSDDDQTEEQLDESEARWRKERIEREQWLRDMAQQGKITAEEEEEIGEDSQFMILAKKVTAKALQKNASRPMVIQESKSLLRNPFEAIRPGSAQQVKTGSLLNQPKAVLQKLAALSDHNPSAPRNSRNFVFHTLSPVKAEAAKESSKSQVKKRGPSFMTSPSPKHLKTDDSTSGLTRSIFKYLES
Chain of UniProt P33240 (P33240 whole entry, looked up): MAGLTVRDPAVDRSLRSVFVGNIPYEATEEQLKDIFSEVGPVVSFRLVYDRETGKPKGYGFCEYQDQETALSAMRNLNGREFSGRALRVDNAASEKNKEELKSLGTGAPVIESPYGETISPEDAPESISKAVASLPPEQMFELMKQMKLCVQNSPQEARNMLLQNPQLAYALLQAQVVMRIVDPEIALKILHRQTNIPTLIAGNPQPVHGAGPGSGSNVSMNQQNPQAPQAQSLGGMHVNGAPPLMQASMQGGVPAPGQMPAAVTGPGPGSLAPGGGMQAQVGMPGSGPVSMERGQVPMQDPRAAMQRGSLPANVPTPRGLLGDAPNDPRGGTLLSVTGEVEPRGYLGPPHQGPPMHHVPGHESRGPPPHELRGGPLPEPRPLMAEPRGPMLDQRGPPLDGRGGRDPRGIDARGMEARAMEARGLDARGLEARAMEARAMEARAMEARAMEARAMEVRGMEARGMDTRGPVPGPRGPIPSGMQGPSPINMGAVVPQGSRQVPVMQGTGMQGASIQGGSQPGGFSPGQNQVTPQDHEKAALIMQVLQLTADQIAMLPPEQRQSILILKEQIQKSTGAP
Chain of UniProt Q5T5Y3 (Q5T5Y3 whole entry, looked up): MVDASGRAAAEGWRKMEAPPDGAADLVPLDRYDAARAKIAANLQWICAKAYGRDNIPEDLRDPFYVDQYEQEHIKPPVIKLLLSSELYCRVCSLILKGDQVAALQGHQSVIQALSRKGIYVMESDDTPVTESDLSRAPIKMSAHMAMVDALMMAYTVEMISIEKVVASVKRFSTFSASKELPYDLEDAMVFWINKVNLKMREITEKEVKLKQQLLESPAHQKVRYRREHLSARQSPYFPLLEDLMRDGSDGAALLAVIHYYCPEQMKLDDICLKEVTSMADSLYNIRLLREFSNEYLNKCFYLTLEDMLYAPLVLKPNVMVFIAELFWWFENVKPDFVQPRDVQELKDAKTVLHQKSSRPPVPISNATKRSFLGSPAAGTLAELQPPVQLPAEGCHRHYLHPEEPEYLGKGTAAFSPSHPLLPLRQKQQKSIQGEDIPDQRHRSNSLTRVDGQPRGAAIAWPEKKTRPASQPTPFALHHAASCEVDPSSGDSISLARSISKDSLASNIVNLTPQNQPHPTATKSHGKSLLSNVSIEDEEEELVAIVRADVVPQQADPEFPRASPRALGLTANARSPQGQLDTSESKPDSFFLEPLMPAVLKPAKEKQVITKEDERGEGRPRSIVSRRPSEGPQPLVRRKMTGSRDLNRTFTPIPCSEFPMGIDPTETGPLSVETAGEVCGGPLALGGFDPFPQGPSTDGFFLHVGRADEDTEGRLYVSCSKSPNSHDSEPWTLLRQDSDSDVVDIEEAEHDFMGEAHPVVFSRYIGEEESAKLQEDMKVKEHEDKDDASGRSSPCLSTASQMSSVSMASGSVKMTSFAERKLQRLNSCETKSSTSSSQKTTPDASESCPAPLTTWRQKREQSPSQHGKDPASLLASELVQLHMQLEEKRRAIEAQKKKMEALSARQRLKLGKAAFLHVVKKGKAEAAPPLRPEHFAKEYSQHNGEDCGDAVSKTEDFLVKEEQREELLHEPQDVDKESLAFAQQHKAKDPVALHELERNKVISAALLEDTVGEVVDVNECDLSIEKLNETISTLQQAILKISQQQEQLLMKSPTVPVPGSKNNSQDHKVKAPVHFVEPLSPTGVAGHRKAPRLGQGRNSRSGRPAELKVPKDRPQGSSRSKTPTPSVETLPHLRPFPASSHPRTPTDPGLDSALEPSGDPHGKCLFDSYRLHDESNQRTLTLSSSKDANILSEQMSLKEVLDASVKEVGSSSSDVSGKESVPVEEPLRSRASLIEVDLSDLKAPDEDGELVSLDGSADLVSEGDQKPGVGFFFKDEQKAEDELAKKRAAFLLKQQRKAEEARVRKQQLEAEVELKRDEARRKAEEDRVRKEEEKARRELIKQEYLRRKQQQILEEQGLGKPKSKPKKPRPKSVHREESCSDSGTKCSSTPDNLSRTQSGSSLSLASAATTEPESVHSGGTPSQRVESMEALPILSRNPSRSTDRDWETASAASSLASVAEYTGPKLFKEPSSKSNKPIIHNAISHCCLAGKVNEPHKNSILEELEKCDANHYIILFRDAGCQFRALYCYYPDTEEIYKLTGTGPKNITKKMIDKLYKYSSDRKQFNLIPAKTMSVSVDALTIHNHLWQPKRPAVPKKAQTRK
Chain of UniProt Q86X83 (Q86X83 whole entry, looked up): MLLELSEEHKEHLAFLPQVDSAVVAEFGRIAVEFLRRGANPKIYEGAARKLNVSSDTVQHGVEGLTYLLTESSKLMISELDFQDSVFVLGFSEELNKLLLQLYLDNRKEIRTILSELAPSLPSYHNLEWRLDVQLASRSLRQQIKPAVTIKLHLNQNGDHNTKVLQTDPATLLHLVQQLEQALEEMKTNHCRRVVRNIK

log2 fold change, active:
CHEK1 (UniProt O14757) -1.17, CLASP2 isoform 3 (UniProt O75122) -0.279

log2 fold change, inactive:
C9orf64 (UniProt Q5T6V5) -0.094, CELF2 isoform 3 (UniProt O95319) 0.013, CAMSAP1 isoform 3 (UniProt Q5T5Y3) -0.061, CNOT4 isoform 6 (UniProt O95628) -0.042, CSTF2 (UniProt P33240) 0.074, CBX5 (UniProt P45973) -0.138, CHD3 isoform 3 (UniProt Q12873) -0.274, CCDC9 (UniProt Q9Y3X0) 0.117, CHERP (UniProt Q8IWX8) -0.353, COQ9 (UniProt O75208) -0.035, CPQ (UniProt Q9Y646) 0.053, CD81 (UniProt P60033) 0.016, CDK6 (UniProt Q00534) -0.079, CHMP4C (UniProt Q96CF2) -0.021, CHAC2 (UniProt Q8WUX2) -0.153, CSNK2B (UniProt P67870) 0.018, CBR1 (UniProt P16152) 0.003, CRKL (UniProt P46109) -0.054, CHD4 isoform 2 (UniProt Q14839) -0.267, COA6 isoform 2 (UniProt Q5JTJ3) 0.02, CNDP2 (UniProt Q96KP4) -0.015, CETN2 (UniProt P41208) -0.055, CAMKK2 (UniProt Q96RR4) 0.226, CKS1B (UniProt P61024) -0.016, CLPP (UniProt Q16740) 0.005, CDK9 isoform 2 (UniProt P50750) -0.059, CHAMP1 (UniProt Q96JM3) -0.132, CCDC167 (UniProt Q9P0B6) -0.035, CALCOCO2 isoform 4 (UniProt Q13137) 0.038, CPSF3 (UniProt Q9UKF6) -0.073, CLSPN (UniProt Q9HAW4) -0.011, COMMD2 (UniProt Q86X83) -0.069, CLCN3 (UniProt P51790) 0.04, CCNK isoform 4 (UniProt O75909) 0.046
